Measured values from the supplement of paper PMC3334620.
Over roughly 33,000 sequences, “E-score (-0.5 to 0.5)” has its median near -8e-05; the highest 2% begin near 0.23. The sample holds the highest values, similar sequences and a random draw of the others, so the mix is not that of the screen.

These sequences were tested against T1, Nrg2 (UniProt P38082) (assay: PBM E-score (8-mer binding enrichment) (E-score (-0.5 to 0.5)); higher = stronger / more preferred TF binding). Settings: protein concentration: 100 nM; construct: GST-full length.
T1 sequence: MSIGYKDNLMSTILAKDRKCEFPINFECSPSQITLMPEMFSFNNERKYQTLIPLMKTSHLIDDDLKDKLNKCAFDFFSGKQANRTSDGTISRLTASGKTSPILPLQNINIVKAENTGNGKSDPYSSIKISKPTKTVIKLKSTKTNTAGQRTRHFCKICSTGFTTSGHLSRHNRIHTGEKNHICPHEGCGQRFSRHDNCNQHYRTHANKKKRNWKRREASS
Summary of the method: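 PURExpress in vitro transcription/translation supplied GST-tagged yeast transcription factors, either full-length or DNA-binding domain. Applied at about 100-200 nM to universal all-10-mer Agilent arrays double-stranded by primer extension, the bound protein was detected with fluorescent anti-GST. E-scores, modified Wilcoxon-Mann-Whitney statistics, were given by the Universal PBM Analysis Suite to ungapped eight-base words pooled with their reverse complements after masliner normalisation.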

Point of comparison: ATGGGTCC, “PBM E-score” value 0.0519. Against it:
- GGCCTAAC — higher, 0.0899
- GCTGGAAC — lower, -0.144
- TGGCATAA — higher, 0.144
- AAGAGGTA — lower, 0.0504
- ACTCCTCA — lower, -0.24
- ACGACGTA — lower, -0.166
- ATTTCGTA — lower, 0.0258
- AAGCGGAA — lower, -0.0181
- AACTAAGT — higher, 0.168
- ATAGTCGG — lower, -0.122
- CTAGTCGA — lower, -0.0659
- ATAGTCGA — higher, 0.264
- CTGGGTCC — lower, -0.288
- GATCGCGA — higher, 0.168
- ACTCGCGA — higher, 0.273
- GGTCGCGA — higher, 0.242
- TATCGCGA — higher, 0.252
- CATCGCGA — higher, 0.127
- CGTCGCGA — higher, 0.143
- AGTCGCGA — higher, 0.226
- ACTCGCGC — lower, 0.0455
- CCTCGCGA — higher, 0.179
- ATTGTGCG — lower, -0.0707
- CCTCGAGA — higher, 0.156
- GCTCGAGA — lower, -0.131
- GCTCGAGC — higher, 0.24
- CCTCGAGC — higher, 0.267
- CCTCGAGG — higher, 0.242
- GCTCGACC — lower, -0.0125
- CCTCGAAG — lower, 0.0341
- ACTCGAGC — higher, 0.073
- ACTCGAGG — higher, 0.162
- AAGCTATC — higher, 0.153
- ACAACGCG — higher, 0.12
- AGCGCACA — higher, 0.137
- ACTAGCAT — lower, -0.0422
- AAGACCGA — lower, -0.018
- CAAATGCG — higher, 0.268
- TAAATGCA — higher, 0.275
- CAAATGCA — lower, -0.0764
- AAAATGCG — lower, 0.0104
- GAAATGCA — higher, 0.055
- CAAATGCC — lower, -0.0811
- AAACCTCC — lower, -0.115
- AAACTGCG — lower, -0.0689
- AGTTTCGA — lower, 0.0135
- ATATGGAT — higher, 0.247
- ATATGGAG — higher, 0.147
- ATATGGAC — higher, 0.0806
- GGTGAGAA — lower, -0.0568
- GAGCGACC — lower, -0.168
- CAAGTTTC — lower, -0.00709
- CCCATGAC — lower, -0.0865
- GGTTTCGA — higher, 0.191
- AAAATGGA — higher, 0.308
- CAAATGGA — lower, -0.0362
- AAAATGGG — lower, -0.0403
- AGGGGTCC — higher, 0.316
- CCGGGTCC — lower, -0.171
- AGGGGTCG — higher, 0.0876
- AGGGGTCA — higher, 0.128
- AAAGGTCC — higher, 0.0985
- AAGGGTCC — higher, 0.439
- AAGGGTGT — higher, 0.0853
- CAGGGTCC — higher, 0.446
- CAGAGTCC — higher, 0.0801
- AAGGGTCT — higher, 0.273
- AAGGGTCA — higher, 0.149
- AAGGTAGG — lower, 0.00624
- GGATAACC — lower, -0.141
- GTCTTTCA — lower, -0.177
- AGCCGAAG — lower, -0.104
- TATAGACA — higher, 0.0604
- AGATTCCG — higher, 0.101
- AAGGGTCG — higher, 0.132
- CAGGGTCA — higher, 0.0802
- GAGGGTCC — higher, 0.282
- GCGGGTCC — lower, -0.0518
- CAGGGTCG — higher, 0.264
- GAGGGTCA — lower, -0.227
- ACCCCTGC — higher, 0.066
- CAAACGAA — lower, -0.0374
- TAAGCAAA — lower, 0.0437
- ACCCCTCA — higher, 0.0629
- TCCCCTCA — higher, 0.235
- CCCCCTCA — lower, -0.379
- AACTGACT — lower, -0.167
- AAAGTTGG — higher, 0.132
- AAAGTTGC — lower, 0.0327
- AAAGTTGT — higher, 0.297
- AGTGGCTG — higher, 0.126
- AGGGCTGA — lower, -0.201
- AGTCTTTC — lower, -0.0294
- CCAGACAG — lower, -0.00394
- ACAGACAG — higher, 0.255
- ACAGACAC — lower, -0.0421
- TGTTGTAA — higher, 0.102
- GACAGCGA — lower, -0.131
- CGAAGACG — lower, -0.0796
- GTCACGTA — lower, -0.249
- CAATACAA — higher, 0.275
- AAATACAA — higher, 0.0802
- CAATACAC — higher, 0.0544
- TAATACAA — higher, 0.235
- GAATACAA — higher, 0.107
- CAATACAG — higher, 0.125
